Hits are enriched below; roughly 1.7% of the tested compounds scored in any of these assays.
sEH act: increases human soluble epoxide hydrolase activity; P34913; purified human sEH enzymatic activity, activator screen; activation, % at 2 µM; 91,000 tested, 0.04% active; AID 717; in the data active = activation above about 37%
sEH inh: inhibitors of human soluble epoxide hydrolase; recombinant human sEH enzymatic activity assay; AID 707; inhibition, % at 2 µM; 91,000 tested, 0.34% active; in the data active = inhibition above about 80%
LYP inh 2: LYP (human) phosphatase inhibition; Q9Y2R2; recombinant LYP catalytic domain, DiFMUP fluorescence; inhibition, % at 2 µM; 96,000 tested, 0.21% active; AID 640;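 active = inhibition at 2 µM at or above a set limit, the screen mean plus 3 SD, cut at about 24% in these data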;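 note: 0% = DMSO with enzyme and 100% = enzyme fully blocked by orthovanadate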
Target sequence (Q9Y2R2 whole entry, looked up, the tested form may be a part): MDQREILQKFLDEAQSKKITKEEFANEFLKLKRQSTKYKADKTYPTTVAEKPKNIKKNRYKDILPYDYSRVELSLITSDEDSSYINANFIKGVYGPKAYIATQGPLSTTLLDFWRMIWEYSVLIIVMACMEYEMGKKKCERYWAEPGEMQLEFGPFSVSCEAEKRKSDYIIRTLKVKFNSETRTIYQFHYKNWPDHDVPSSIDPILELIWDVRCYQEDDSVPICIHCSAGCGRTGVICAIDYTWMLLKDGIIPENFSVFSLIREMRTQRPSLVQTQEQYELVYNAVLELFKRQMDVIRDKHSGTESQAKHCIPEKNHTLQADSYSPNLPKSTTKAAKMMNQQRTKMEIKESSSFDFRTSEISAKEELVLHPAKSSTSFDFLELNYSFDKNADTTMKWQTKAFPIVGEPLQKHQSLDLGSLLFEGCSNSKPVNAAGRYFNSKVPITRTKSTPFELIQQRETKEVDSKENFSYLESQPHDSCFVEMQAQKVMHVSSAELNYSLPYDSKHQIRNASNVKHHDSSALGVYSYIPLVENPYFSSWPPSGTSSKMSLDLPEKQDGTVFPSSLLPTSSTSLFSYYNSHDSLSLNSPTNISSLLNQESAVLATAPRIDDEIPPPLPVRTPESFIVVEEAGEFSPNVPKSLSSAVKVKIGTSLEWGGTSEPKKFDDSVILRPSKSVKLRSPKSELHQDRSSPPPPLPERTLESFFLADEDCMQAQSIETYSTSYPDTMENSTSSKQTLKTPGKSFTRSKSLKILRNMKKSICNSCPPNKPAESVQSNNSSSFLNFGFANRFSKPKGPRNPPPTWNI
PTPN22 act: activators of human LYP (PTPN22) phosphatase | 96,000 tested, 0.11% active | Q9Y2R2 | recombinant LYP, DiFMUP fluorescence; 0 = plate median, 100 = signal doubled | activation, % at 2 µM | AID 697;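 active = activation at 2 µM above a set limit, the mean plus 5 SD, cut at about 37% in these data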
Measles CPE: protection of cells from measles virus; 140,000 tested, 1.5% active; protection (pct of control), % at 4 µM; Measles virus-infected cells, CPE protection, absorbance; in the data active = protection mostly above about 24%, no sharp cut-off; inactive = mostly below about 26%
* marks the source's active call; other numbers are inactive results; nt = no result shown.

SMILES	sEH act	sEH inh	LYP inh 2	PTPN22 act	Measles CPE
O=C(CSCc1ccc(Cl)cc1)N/N=C/c1ccc(Cl)cc1Cl	-80.2	80.4*	0.6	1.5	12.7
Nc1c(C(=O)NCc2ccco2)c2nc3ccccc3nc2n1CCc1ccccc1F	-10.6	8.0	25.1*	-24.9	0.3
Cc1ccc(NC(=O)CCC(=O)OCc2ccc(Br)cc2)cc1	nt	nt	nt	nt	8.5
Cc1ccc(/C=N/n2c(-c3ccncc3)n[nH]c2=S)cc1	nt	nt	nt	nt	15.6
CCNC(=S)N/N=C/c1ccc(-c2ccccc2)o1	nt	nt	nt	nt	1.8
COc1ccc(-c2nc3ccccc3n2Cc2ccc(C)cc2)cc1	6.5	-5.0	-8.4	8.3	15.7
COCCCNC(=O)c1c(N)n(-c2cccc(S(N)(=O)=O)c2)c2nc3ccccc3nc12	8.3	-3.8	0.5	-2.2	41.7*
Brc1ccc2nc(CSc3ncn[nH]3)cn2c1	5.2	-5.1	83.4*	-83.5	8.8
Cc1oc2c(CN3CCCC3)c(O)ccc2c(=O)c1Oc1ccccc1Br	25.7	-26.3	-7.4	5.3	19.4*
CC(=O)N1CCc2cc(S(=O)(=O)NCCN3CCC(C)CC3)ccc21	13.9	-12.3	-4.5	6.2	38.0*
O=C(CN1N=C(c2ccccc2)CCC1=O)NCc1ccco1	nt	nt	nt	nt	7.1
Cc1ccc(CSc2nnc(-c3ccccc3N)c(=O)[nH]2)cc1	2.6	-5.0	28.9*	-29.6	5.3
Cc1ccc(C(=O)Nc2nnc(C)s2)o1	-19.6	18.2	-3.6	3.2	3.3
O=C(O)/C(=C\c1ccco1)NC(=O)c1ccccc1	nt	nt	nt	nt	30.1*
Cc1ccccc1OCCSc1nnc(-c2cccnc2)n1N	nt	nt	nt	nt	3.3
Cc1cc2ncn(C(=O)c3cc(-c4ccccc4)nc4ccccc34)c2cc1C	nt	nt	nt	nt	29.2*
CCc1ccccc1Nc1nc(N)nc(COC(=O)c2cccn2C)n1	11.2	-11.7	-7.6	5.7	78.0*
COc1ccc(Oc2cc(C(F)(F)F)cnc2C(N)=O)cc1	-1.7	1.9	1.6	-2.4	1.3
CC(C)C(=O)Nc1cc(S(=O)(=O)Nc2cccc(Cl)c2)ccc1Cl	nt	nt	nt	nt	26.2
COc1cc(NC(=O)Cc2cccs2)ccc1-n1cnnn1	-3.1	1.3	-0.8	-1.4	29.0*
O=C(Nc1ccc(S(=O)(=O)Nc2nccs2)cc1)c1ccc(S(=O)(=O)N2CCOCC2)cc1	nt	nt	nt	nt	66.8*
Cn1c(NCc2ccccc2O)nc2ccccc21	nt	nt	nt	nt	28.2*
O=C(NN1CCOCC1)c1cc(-c2ccc(Cl)c(Cl)c2)nc2ccccc12	nt	nt	nt	nt	7.5
CC(=O)Nc1ccc2c(c1)OCCO2	-0.3	3.1	6.3	-4.7	3.1
COc1ccc(NC(=O)C(C)Sc2nnc3c4c(nc(-c5ccc(OC)cc5)n23)CC(C)(C)OC4)cc1 (stereo unspecified)	nt	nt	nt	nt	4.3
SMILES	sEH act	sEH inh	LYP inh 2	PTPN22 act	Measles CPE
Cc1ccc(S(=O)(=O)N(C)CC(O)Cn2c3ccccc3c3ccccc32)cc1 (stereo unspecified)	4.0	-0.4	-5.5	5.4	38.8*
COc1cccc(OC)c1C(=O)NC(=S)Nc1cc(-c2nc3ccccc3[nH]2)ccc1Cl	nt	nt	nt	nt	3.6
Cc1cc(NC(=O)CSc2nc3sc4c(c3c(=O)n2C)CCCC4)no1	20.1	-20.8	-7.4	5.1	33.1*
Cc1cc(C(=O)Nc2ccc(S(=O)(=O)N3CCCC3)cc2)cs1	-69.3	69.3	1.0	-2.4	52.9*
N#CCCN(C(=O)Nc1ccc(Cl)c(Cl)c1)c1ccccc1	nt	nt	nt	nt	5.3
O=C(O)CCn1c(SCc2cccc3ccccc23)nc2ccccc21	-0.4	1.3	11.1	-9.0	28.8*
CCCOc1ccc(/C=C/C(=O)Nc2ccc([N+](=O)[O-])cc2)cc1	-12.2	10.4	12.9	-9.4	51.1*
Cn1c(SCC(=O)N2CCOCC2)nc2sc3c(c2c1=O)CCCC3	-1.9	0.0	5.8	-5.2	38.3*
COc1nc(Oc2ccc(=O)[nH]n2)nc(N2CCOCC2)n1	7.0	-9.8	-6.2	9.0	44.2*
C=CCNC(=S)NNC(=O)c1cccn(Cc2ccc(Cl)cc2)c1=O	-0.7	-1.8	52.8*	-51.6	1.8
COc1cc(C(=O)OCC(=O)c2cc(C)n(C)c2C)cc(NC(=O)c2ccco2)c1OC	2.3	-2.0	1.1	-2.8	53.0*
Cc1ccc(-c2nn(CC(=O)NCCN3CCOCC3)c(=O)c3ccccc23)cc1	-1.1	4.7	16.9	-13.7	30.4
CC(=O)N1CCc2cc(S(=O)(=O)NCCCN3CCN(Cc4ccccc4)CC3)ccc21	1.6	-0.2	-0.5	0.4	16.6
C/C(CC(=O)N(C(C)C)C(C)C)=N\NC(=O)c1ccccc1Br	nt	nt	nt	nt	6.8

High-throughput results: PubChem, several laboratories
